Four compounds from PubChem BioAssay (EPA / NIEHS) can be followed below.

The source made the active and inactive calls. How the source made its calls: active means hit-call score of the fitted dose curve at least 0.9, where 1 is the maximum; inactive means score below 0.9.

Holding throughout (settings): mRNA level, 48 h; actives raise or lower the signal
Read-out in experiment [1]: flavin-containing dimethylaniline monooxygenases 3 (FMO3), FMO3 (gene 2328)
Briefly: LTEA_HepaRG_FMO3: Life Technologies and Expression Analysis (LTEA) Assay for flavin-containing dimethylaniline monooxygenases 3 (FMO3) using HepaRG (AID 2283453). Summed up:
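Differentiated HepaRG cells in serum-free induction medium, exposed 48 h in duplicate to 8 half-log concentrations up to 100 uM in 0.5% DMSO. FMO3 mRNA by qRT-PCR, normalized to ACTB, GAPDH, POLR2A; bidirectional fit vs DMSO.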

Read-out in experiment [2]: Cytochrome P450 (CYP1A1), CYP1A1 (gene 1543)
The experiment is described as follows: LTEA_HepaRG_CYP1A1: Life Technologies and Expression Analysis (LTEA) Assay for Cytochrome P450 (CYP1A1) using HepaRG (AID 2283454). Summed up: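 Differentiated human HepaRG cells, after 48 h plating, exposed in duplicate for 48 h in serum-free induction medium to 8 half-log concentrations up to 100 uM in 0.5% DMSO. CYP1A1 mRNA by qRT-PCR, normalized to ACTB/GAPDH/POLR2A; bidirectional fit versus DMSO.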

Read-out in experiment [3]: CFLAR gene, CFLAR (gene 8837)
The experiment is described as follows: LTEA_HepaRG_CFLAR: Life Technologies and Expression Analysis (LTEA) Assay for CFLAR gene using HepaRG (AID 2283455). Summed up: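 HepaRG, 48 h exposure, 8-pt conc-response (100 uM top, half-log), 0.5% DMSO vehicle, duplicates. CFLAR expression by qRT-PCR; ACTB/GAPDH/POLR2A normalization; gain or loss fit vs DMSO baseline.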

Read-out in experiment [4]: Forkhead box O1 (FOXO1), FOXO1 (gene 2308)
The experiment is described as follows: LTEA_HepaRG_FOXO1: Life Technologies and Expression Analysis (LTEA) Assay for Forkhead box O1 (FOXO1) using HepaRG (AID 2283456). Summed up:
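Readout is FOXO1 transcript level by multiplexed qRT-PCR against three housekeeping genes, curve-fitted in both directions relative to 0.5% DMSO vehicle. Human HepaRG cultures received chemicals for 48 h, up to 100 uM in half-log steps.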

Read-out in experiment [5]: growth arrest and DNA damage 45 (GADD45A), GADD45A (gene 1647)
Briefly: LTEA_HepaRG_GADD45A: Life Technologies and Expression Analysis (LTEA) Assay for growth arrest and DNA damage 45 (GADD45A) using HepaRG (AID 2283458). Summed up: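 Cells plated and cultured 48 h, switched to serum-free induction medium, then dosed for 48 h (100 uM top, half-log dilutions, 0.5% DMSO). RNA was isolated and transcript measured by Fluidigm qRT-PCR.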

Read-out in experiment [6]: Forkhead box O3 (FOXO3), FOXO3 (gene 2309)
The experiment is described as follows: LTEA_HepaRG_FOXO3: Life Technologies and Expression Analysis (LTEA) Assay for Forkhead box O3 (FOXO3) using HepaRG (AID 2283459). An outline of the steps: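 HepaRG, 48 h post-dose; 8 conc., half-log from 100 uM, 0.5% DMSO, duplicates; serum-free induction medium. Readout: FOXO3 mRNA, TaqMan qRT-PCR, housekeeping-normalized. Bidirectional curve fit vs DMSO baseline.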

Read-out in experiment [7]: ABC Transporter (ABCB1), ABCB1 (gene 5243)
The experiment is described as follows: LTEA_HepaRG_ABCB1: Life Technologies and Expression Analysis (LTEA) Assay for ABC Transporter (ABCB1) using HepaRG (AID 2283460). Summed up:
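Expression of ABCB1 was quantified by qRT-PCR against three housekeeping genes after human HepaRG cultures received test chemicals for 48 hours. Concentrations spanned eight half-log steps topping at 100 uM in 0.5% DMSO; gain or loss of signal was fitted relative to vehicle.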

Read-out in experiment [8]: ABC Transporter (ABCC3), ABCC3 (gene 8714)
Briefly: LTEA_HepaRG_ABCC3: Life Technologies and Expression Analysis (LTEA) Assay for ABC Transporter (ABCC3) using HepaRG (AID 2283462). Summed up:
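Differentiated human HepaRG cells exposed 48 h in serum-free induction medium, 0.5% DMSO vehicle, 8-point half-log series to 100 uM in duplicate. ABCC3 mRNA by qRT-PCR, normalised to ACTB, GAPDH, POLR2A; bidirectional fit vs DMSO.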

Read-out in experiment [9]: ABC Transporter (ABCB11), ABCB11 (gene 8647)
Briefly: LTEA_HepaRG_ABCB11: Life Technologies and Expression Analysis (LTEA) Assay for ABC Transporter (ABCB11) using HepaRG (AID 2283463). An outline of the steps: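 ABCB11 transcript levels are read by Fluidigm TaqMan qRT-PCR after 48 h chemical treatment of human HepaRG cells. Concentrations span 100 uM downward in half-log steps with 0.5% DMSO; gain or loss is fitted against DMSO controls.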

Read-out in experiment [10]: ABC Transporter (ABCC2), ABCC2 (gene 1244)
The experiment is described as follows: LTEA_HepaRG_ABCC2: Life Technologies and Expression Analysis (LTEA) Assay for ABC Transporter (ABCC2) using HepaRG (AID 2283464). Summed up: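 Differentiated HepaRG cells in serum-free induction medium exposed 48 h to eight half-log concentrations up to 100 uM, 0.5% DMSO, in duplicate. ABCC2 mRNA measured by qRT-PCR (TaqMan, Fluidigm), normalized to ACTB, GAPDH and POLR2A. Fitted in both directions against DMSO.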

Read-out in experiment [11]: Broad substrate specificity ATP-binding cassette transporter ABCG2 (Homo sapiens) (UniProt Q9UNQ0)
The experiment is described as follows: LTEA_HepaRG_ABCG2: Life Technologies and Expression Analysis (LTEA) Assay for ABC Transporter (ABCG2) using HepaRG (AID 2283465). An outline of the steps:
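Read-out is ABCG2 mRNA induction or loss quantified by qRT-PCR after 48 h chemical treatment of human HepaRG cells, normalized to three housekeeping genes. Concentrations reached 100 uM top in half-log steps; fitting was bidirectional against 0.5% DMSO.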

Read-out in experiment [12]: ATP-citrate lyase (ACLY), ACLY (gene 47)
Briefly: LTEA_HepaRG_ACLY: Life Technologies and Expression Analysis (LTEA) Assay for ATP-citrate lyase (ACLY) using HepaRG (AID 2283466). An outline of the steps: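 HepaRG, 48 h exposure, 8-pt half-log dilutions (top 100 uM), 0.5% DMSO. Readout: ACLY mRNA, TaqMan qRT-PCR, housekeeping-normalized (ACTB/GAPDH/POLR2A). Bidirectional curve fit vs DMSO.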

Read-out in experiment [13]: Peroxisomal acyl-coenzyme A oxidase 1 (ACOX1) gene, ACOX1 (gene 51)
The experiment is described as follows: LTEA_HepaRG_ACOX1: Life Technologies and Expression Analysis (LTEA) Assay for Peroxisomal acyl-coenzyme A oxidase 1 (ACOX1) gene using HepaRG (AID 2283467). An outline of the steps:
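Measured by qRT-PCR against three housekeeping genes: ACOX1 transcript change in human HepaRG cells after 48 h dosing. Concentrations ran up to 100 uM in half-log steps. Curves were fitted bidirectionally relative to 0.5% DMSO.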

Read-out in experiment [14]: Alkaline Phosphatase, Placental (ALPP) gene, ALPP (gene 250)
Briefly: LTEA_HepaRG_ALPP: Life Technologies and Expression Analysis (LTEA) Assay for Alkaline Phosphatase, Placental (ALPP) gene using HepaRG (AID 2283468). An outline of the steps: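 HepaRG cells plated 48 h, then exposed in duplicate for 48 h in serum-free induction medium to 8-point half-log series from 100 uM in 0.5% DMSO. ALPP mRNA by TaqMan qRT-PCR, normalized to ACTB/GAPDH/POLR2A; bidirectional fit versus DMSO.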

Read-out in experiment [15]: Bcl-2 (BAD) gene, BAD (gene 572)
The experiment is described as follows: LTEA_HepaRG_BAD: Life Technologies and Expression Analysis (LTEA) Assay for Bcl-2 (BAD) gene using HepaRG (AID 2283469). Summed up:
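BAD transcript change, measured by qRT-PCR against three housekeeping genes and fitted in both directions relative to 0.5% DMSO, after 48 h chemical treatment of human HepaRG liver cells at concentrations up to 100 uM.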

Read-out in experiment [16]: adenosine kinase (ADK) gene, ADK (gene 132)
Briefly: LTEA_HepaRG_ADK: Life Technologies and Expression Analysis (LTEA) Assay for adenosine kinase (ADK) gene using HepaRG (AID 2283471). Summed up:
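ADK expression quantified by qRT-PCR, normalised to three housekeeping genes, after 48 h exposure of HepaRG cells to eight concentrations (top 100 uM, half-log steps, duplicate, 0.5% DMSO). Up- or down-regulation fitted relative to vehicle.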

Read-out in experiment [17]: Alpha-fetoprotein (AFP) gene, AFP (gene 174)
Briefly: LTEA_HepaRG_AFP: Life Technologies and Expression Analysis (LTEA) Assay for Alpha-fetoprotein (AFP) gene using HepaRG (AID 2283472). An outline of the steps:
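HepaRG, single lot; 48 h post-plating -> serum-free induction medium; cpd 8-pt, 100 uM top, half-log, 0.5% DMSO, duplicate, 48 h. RNA -> qRT-PCR AFP, norm ACTB/GAPDH/POLR2A. Bidirectional fit vs DMSO.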

Read-out in experiment [18]: growth arrest and DNA damage 45 (GADD45B), GADD45B (gene 4616)
Briefly: LTEA_HepaRG_GADD45B: Life Technologies and Expression Analysis (LTEA) Assay for growth arrest and DNA damage 45 (GADD45B) using HepaRG (AID 2283461). Summed up:
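Differentiated human HepaRG cells in serum-free induction medium exposed 48 h in duplicate to eight concentrations, top 100 uM, half-log steps, 0.5% DMSO. GADD45B mRNA by TaqMan qRT-PCR, normalized to ACTB, GAPDH, POLR2A; bidirectional fit versus DMSO.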

Read-out in experiment [19]: Bcl-2 (BAX) gene, BAX (gene 581)
Briefly: LTEA_HepaRG_BAX: Life Technologies and Expression Analysis (LTEA) Assay for Bcl-2 (BAX) gene using HepaRG (AID 2283470). An outline of the steps: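 HepaRG (human liver), 48 h exposure, duplicate wells. 8-pt curve, half-log from 100 uM, 0.5% DMSO. BAX transcript by TaqMan qRT-PCR; ACTB/GAPDH/POLR2A normalization; gain or loss vs DMSO baseline.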

Sequence of Broad substrate specificity ATP-binding cassette transporter ABCG2 (Homo sapiens) (Q9UNQ0 whole entry, looked up): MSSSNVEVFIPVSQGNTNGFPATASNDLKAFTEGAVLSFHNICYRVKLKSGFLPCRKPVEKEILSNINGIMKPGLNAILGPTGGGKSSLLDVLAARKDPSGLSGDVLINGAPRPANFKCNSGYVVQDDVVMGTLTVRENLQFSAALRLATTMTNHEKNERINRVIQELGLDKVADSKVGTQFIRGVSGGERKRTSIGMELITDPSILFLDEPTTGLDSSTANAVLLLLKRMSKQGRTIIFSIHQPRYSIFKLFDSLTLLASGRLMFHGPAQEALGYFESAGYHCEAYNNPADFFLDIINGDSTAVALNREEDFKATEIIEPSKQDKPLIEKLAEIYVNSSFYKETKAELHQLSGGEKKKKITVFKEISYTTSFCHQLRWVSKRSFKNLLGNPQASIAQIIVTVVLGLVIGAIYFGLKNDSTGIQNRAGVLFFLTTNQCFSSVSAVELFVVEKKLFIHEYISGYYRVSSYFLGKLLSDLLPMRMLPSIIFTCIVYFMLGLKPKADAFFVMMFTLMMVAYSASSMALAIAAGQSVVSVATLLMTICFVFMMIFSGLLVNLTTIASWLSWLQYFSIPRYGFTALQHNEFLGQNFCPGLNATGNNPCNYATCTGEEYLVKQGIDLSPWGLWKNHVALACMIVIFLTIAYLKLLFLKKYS

In the case of `COC(=O)Nc1nc2ccccc2[nH]1`, the result in experiment [1], in [3], in [4], in experiment [5], in experiment [6] and in experiment [7] was inactive. The call in experiment [8], in experiment [9], in experiment [10], in [11], in experiment [12] and in experiment [13] was inactive. Besides, the compound was called inactive in experiment [14], in [15], in [16] and in [17]. The AC50 in experiment [2] is 24.7 µM (active).
`Nc1cc(Cl)cc(C(=O)O)c1Cl`: the compound was classed as inactive in experiment [1], in experiment [3], in experiment [4], in experiment [5], in experiment [6] and in experiment [7]. For the same compound, the call in [18], in [8], in [9], in experiment [10], in experiment [11] and in [12] was inactive. Also, the compound was classed as inactive in experiment [13], in [14], in [15], in experiment [19] and in experiment [16]. Moreover, the half-maximal activity concentration (AC50) in experiment [2] was 63.4 µM (active).
On to `Brc1ccc(Oc2ccccc2)cc1`, for which the call in experiment [1], in experiment [3], in [4], in [5], in experiment [6] and in experiment [7] was inactive. For the same compound, the outcome in experiment [8], in experiment [9], in experiment [10], in [11], in experiment [12] and in experiment [13] was inactive. Also, the compound was classed as inactive in experiment [14], in [15], in [19] and in [17]. Also, the AC50 in experiment [2] was 50 µM (active).
With `Cc1ccc(N=C=O)cc1N=C=O`, the AC50 in experiment [1] is 31.2 µM (active); in experiment [2] it was 40.4 µM (active); in [9], 20.2 µM (active); in experiment [12] it was 12.5 µM (active); in experiment [17], 50 µM (active). The result in experiment [3], in experiment [4], in [5], in experiment [6], in experiment [7] and in [8] was inactive. Also, the outcome in experiment [10], in experiment [11], in experiment [13], in [14], in [15] and in experiment [16] was inactive.
